# Compounds with a hit are over-represented: about 9.9% of the library has one in this group of screens.
# KB-3-1 tox = qHTS assay for MDR1-selective chemotherapeutics: Primary screen using the parental adenocarcinoma cell KB-3-1; KB-3-1 viability, CellTiter-Glo ATP luminescence, 72 h; Potency, µM (doses to about 46.1 µM), actives largely listed as cytotoxic; actives 1.4% (n = 400,000); AID 1347075, 2019; note: nearly all actives have a fitted effect of over 60% in size
#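 Using CellTiter-Glo luminescence, growth of non-resistant KB-3-1 adenocarcinoma cells is assessed 72 h after pin-tool compound addition at 37 °C. Normalized responses across the concentration series yield fitted curves.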
# SW480 rerep = A quantitative high throughput screen for small molecules that induce DNA re-replication in SW480 colon adenocarcinoma cells; SW480 DNA re-replication, Hoechst DNA content imaging, 48 h; Potency, µM (doses to about 46.1 µM), hits mostly activators; actives 1.8% (n = 340,000); AID 624297, 2012; note: nearly all actives have a fitted effect of over 55% in size
#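 Hoechst fluorescence of nuclei (405 nm excitation, 500-530 nm emission) measured by plate-scanning imager after 48 hr compound exposure at 37 C; re-replication scored as increased number of nuclei with elevated intensity.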
# KB-V1 cytotox = qHTS assay for MDR1-selective chemotherapeutics: Primary screen using the drug-selected MDR subline cells KB-V1; KB-V1 MDR cells viability, CellTiter-Glo, 72 h; Potency, µM (highest dose often 46.1 µM), most hits filed as cytotoxic; actives 3.4% (n = 400,000); AID 1347076, 2019; note: nearly all actives have a fitted effect of over 60% in size
#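 Potencies derive from concentration-effect curves fitted to normalized luminescence (CellTiter-Glo) of KB-V1 cells treated for 72 h at 37 degrees C in phenol-red-free DMEM containing 10% FBS.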
# MCF10A rereplic = A quantitative high throughput screen for small molecules that induce DNA re-replication in MCF 10a normal breast cells | MCF 10A DNA re-replication, Hoechst nuclear intensity, 48 h | Potency, µM (series often up to 46.1 µM), usual class: activators | actives 2.9% (n = 350,000) | AID 624296, 2012; note: nearly all actives have a fitted effect of over 50% in size
# IL-1B inflam inh = qHTS for Inhibitors of Inflammasome Signaling: IL-1-beta AlphaLISA Primary Screen; THP-1 LPS/ATP IL-1B secretion, AlphaLISA, 16 h; hits give low values; activity change, % at 57.5 µM; actives 4.7% (n = 360,000); in the data active = activity change below about -50%; inconclusive = mostly about -30% to -49%
#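 Secreted IL-1B measured by AlphaLISA bead assay after 16 h compound exposure of THP-1 cells; compounds (final up to 57.5 uM) added 1 h before LPS (250 ng/mL) and ATP (1.25 mM) stimulation; lower signal means less secretion.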
# A number is an active result; - = inactive; ? = inconclusive; . = no result shown; [ ] = remark or other dose. Unless noted, calls come from the whole dose curve; as a rule, active = well fitted curve in the direction sought with a large enough effect; inconclusive = small, poorly fitted or top-dose-only effect, or another doubt; inactive = no such curve, though single readings can be large; an effect the other way counts as inactive or inconclusive.
SMILES,KB-3-1 tox,SW480 rerep,KB-V1 cytotox,MCF10A rereplic,IL-1B inflam inh
COc1ccccc1Nc1c2c(nc3ccc(NC(=O)c4cccc(F)c4)cc13)CCCC2,20.6µM,.,-,.,.
N#Cc1c(N)nc2c(c1-c1ccccc1)CCC2,?,?,10µM,?,-
O=C(CCC(=O)Nc1ccc(Br)cc1)N/N=C/c1ccccc1O,?,?,?,-,-
Cc1cc(S(=O)(=O)N2CCC(NC(=O)C34CC5CC(CC(C5)C3)C4)CC2)ccc1-n1cnnn1,-,-,9.2µM,-,-
S=C(Nc1ccc(Br)cc1)NC1CCCC1,-,-,-,-,-62
COC(=O)CS(=O)(=O)c1nnc([C@H](Cc2ccccc2)NC(=O)OC(C)(C)C)o1,?,?,?,13µM,-102
OC1COCOC1C(O)C1OCOCC1O (centres undefined),-,-,-,-,-
CC1CN(c2ccc([N+](=O)[O-])c(NCCOc3ccc(Cl)cc3)c2)CC(C)N1 (centres undefined),-,-,-,-,-
Cc1ccc(C)c(NC(=O)Cn2cc(C(=O)C3CCCCC3)c3ccccc32)c1,-,.,?,.,.
Cc1oc(-c2ccc(C(=O)NCCN(C)C)cc2)nc1CS(=O)(=O)c1ccccc1,-,.,-,.,.
Cc1c(O)ccc2c(CN(C)Cc3ccccc3)cc(=O)oc12,-,18.4µM,-,-,-
Cn1c(=O)n(C)c2cc(NS(=O)(=O)c3ccc4c(c3)CCCC4)ccc21,18.4µM,-,9.2µM,23.1µM,-
Cc1ccc2cc(CN(C(=O)c3cccs3)c3ccccc3)c(=O)[nH]c2c1,-,?,-,?,-
CCCCCc1c(-c2ccc(F)cc2F)ncn1CCc1ccccc1OC,?,.,13µM,.,-100
CCOC(=O)c1c(C)n(S(=O)(=O)c2ccc(C)cc2)c2ccc(O)c(C(=O)O)c12,-,-,?,-,-
Cc1cc(Br)ccc1OCCNCc1ccccc1,-,-,-,?,?
CSC1=NC(C)(C)C=C(/C=C/c2ccc(Cl)cc2)N1,-,0.65µM,?,16µM,-101
O=C(c1cccs1)N1CCN(c2ncc(Br)cn2)CC1,-,-,-,-,-
Cc1c(Cl)cccc1-c1ccc(CNCc2ccccn2)o1,-,?,-,?,?
Cc1ccc(NC(=O)C2CCCN(S(=O)(=O)c3c(C)noc3/C=C/N(C)C)C2)c(C)c1 (centres undefined),-,-,-,?,-
Cn1cc(-c2csc(C(O)c3ccc(F)c(F)c3)n2)cn1 (centres undefined),-,.,-,.,-
COc1cccc(NS(=O)(=O)c2cc(-c3cnc(C4CC4)o3)ccc2C)c1,4.1µM,.,7.3µM,.,.
Cc1ccc(Cc2c(-c3ccc(C#N)cc3)nc3ccc(Br)cn23)cc1,?,.,-,.,-
CCOC(=O)C1CC(CN2C(=O)c3ccccc3C2=O)OC1=O (centres undefined),-,-,-,-,-
Cc1ccc(NC(=O)C2CCN(S(=O)(=O)c3cccc4nsnc34)CC2)cc1,-,.,-,.,.
SMILES,KB-3-1 tox,SW480 rerep,KB-V1 cytotox,MCF10A rereplic,IL-1B inflam inh
CC1CCCN(C(=O)c2ccc(S(=O)(=O)N3CCC(c4nc5ccccc5s4)CC3)cc2)C1 (centres undefined),?,-,?,?,-70.5
NS(=O)(=O)c1ccc(CCNC(=O)C2CCN(S(=O)(=O)c3ccccc3)CC2)cc1,-,-,-,-,-
COC(=O)c1ccc(OC(=O)CN2C(=O)c3ccccc3C2=O)cc1,-,-,-,-,-
O=C(N/N=C/c1ccc(N2CCOCC2)cc1)c1ccc(NS(=O)(=O)c2cccs2)cc1,?,-,-,-,-
CCCn1c(SCC(=O)Nc2ccccc2C(=O)OC)nc2c1c(=O)n(C)c(=O)n2C,-,-,5µM,-,-
CCOC(=O)c1c(NC(=O)c2ccoc2C)sc2c1CCC2,-,-,21µM,?,-
COc1cc(/C=C2\CC/C(=C\c3ccc(OCCO)c(OC)c3)C2=O)ccc1OCCO,-,-,-,?,-77
O=C(COC(=O)CC1CC2CCC1C2)Nc1cc([N+](=O)[O-])ccc1F (centres undefined),-,?,-,-,-54
Cc1cc(N2C(=O)C(O)=C(C(=O)c3cc4ccccc4o3)C2c2ccc(OC(C)C)cc2)no1 (centres undefined),?,-,-,?,-
CCc1nc2c(OCc3cccc(OC)c3)cccn2c1N(C)C(=O)c1ccccc1F,-,.,-,.,-
Cn1c(Cc2ccccc2)nnc1SCC(=O)c1cccs1,-,-,-,-,-
COc1ccc(/C=C2\SC(N3CCc4ccccc4C3)=NC2=O)cc1OC,?,-,12µM,3.7µM,-
CCS(=O)(=O)N1CCN(c2ccc([N+](=O)[O-])c(NC(C)c3ccccc3)c2)CC1 (centres undefined),-,-,?,-,?
O=c1c2oc3nc4c(cc3c2ncn1CCCc1ccccc1)CCCC4,-,-,-,-,-53.1
CN(C)CCCn1c(SCC(=O)Nc2nc(-c3cccc(Br)c3)cs2)nc2ccccc2c1=O,?,-,?,?,-89.8
COc1ccc(CNC(=O)O[C@H]2CN(C(=O)OC(C)C)N(C(=O)OC(C)C)[C@@H]3CN(S(=O)(=O)c4ccc(C)cc4)C[C@]23O)cc1OC,-,.,-,.,-
CN(C)CCCSc1nc(-c2ccccc2)nc2c1CCC2,-,-,-,-,-53
CCOc1ccc(C2=Nn3c(nnc3-c3ccc(OC)cc3)SC2)cc1,2.9µM,5.8µM,3.3µM,?,-
CCOC(=O)c1c(NC(=O)/C=C/C(=O)O)sc(C)c1-c1ccc(Cl)cc1,?,-,-,2.9µM,-71
COCCCNC(=O)C(C#N)c1nc2ccccc2nc1N1CCN(Cc2ccccc2)CC1 (centres undefined),-,-,-,?,-58
Cc1ccc(-n2nnnc2-c2cccs2)cc1[N+](=O)[O-],-,-,-,-,-
CSc1ccccc1NC(=O)CN(C)C(=O)Cc1c[nH]c2ccccc12,-,-,-,-,-
COc1ccc(-c2[nH]ncc2/C=N\NC(=O)c2ccc(C(C)(C)C)cc2)cc1OC,-,-,-,-,-
Cc1oc(-c2cccc3ccccc23)nc1CN1CCN(c2ncnc3ccccc23)CC1,?,-,?,?,-
CCCCCc1ccc(OCCCC[n+]2ccccc2)c(CCCCC)c1,?,?,?,23µM,-93
CC(NC(=O)c1cc(COc2ccc(-n3cncn3)cc2)on1)c1ccc(F)cc1 (centres undefined),-,.,-,.,-
COc1ccccc1N1CCN(C(=O)CSc2nc3ccccc3nc2Cc2ccccc2)CC1,-,.,-,.,.
O=c1[nH]c2ccccc2c(O)c1O,?,-,?,-,-92
CC(C(=O)Nc1ccccc1-c1ccccc1)N1CCN(Cc2ccccc2)CC1 (centres undefined),-,-,-,-,-54
O=C(Nc1nc2ccc(C(=O)N3CCCCC3)cc2s1)C1CCCCC1,5.8µM,6.51µM,3.66µM,4.11µM,-
